The campaign covered roughly 1,900 compounds. About 40 (2%) showed an effect of 50% or more. Only a selection was taken, and strong results are over-represented in it overall. Residues, ends and D or L forms follow the SMILES beside them.
Target: human SGLT1 (hSGLT1) (human, UniProt P13866)
Assay: primary screen, percent of control activity; higher = less effect of the substance
Design: single well
Conditions: 50 µM
Procedure: Two days before the assay, CHO‐wild type and CHO‐hSGLT1 cells were seeded in maintenance medium at 25 000 cells/well in clear‐bottom black 96‐well cell culture plates. Before the assay, cells were washed 3 times with 150 μL/well D‐glucose free DMEM with 0.3% (w/v) BSA. Library compounds at 50 μmol/L (singlicate) prepared in D‐glucose free DMEM with 160 μmol/L 1‐NBD‐glucose and 0.3% (w/v) BSA and negative controls (triplicate) were added at 100 μL/well and placed in a humidified incubator at 37°C with 5% CO2 for 90 minutes. Next, cells were washed 3 times with DMEM with 0.3% (w/v) BSA (150 μL/well). Care was taken to remove all medium after the last wash. Finally, 1‐NBD‐glucose was extracted from the cells by adding 10 μL/well isopropanol and orbital shaking for 5 minutes at 600 rpm, followed by incubation in the dark for 30 minutes. Fluorescence was measured on a Tecan Infinite M200 Microplate Reader (Tecan, Männedorf, Switzerland) with excitation at 445 nm and emission at 525 nm. The amount of 1‐NBD‐glucose taken up by the CHO‐wild type or CHO‐hSGLT1 cells in the presence or absence of test compounds was interpolated from 1‐NBD‐glucose calibration standards. The background uptake by CHO‐wild type was subtracted from the uptake by CHO‐hSGLT1. Background corrected uptake with test compound was expressed as a percentage of corrected uptake without test compound.

human SGLT1 (hSGLT1), sequence (P13866 whole entry, looked up): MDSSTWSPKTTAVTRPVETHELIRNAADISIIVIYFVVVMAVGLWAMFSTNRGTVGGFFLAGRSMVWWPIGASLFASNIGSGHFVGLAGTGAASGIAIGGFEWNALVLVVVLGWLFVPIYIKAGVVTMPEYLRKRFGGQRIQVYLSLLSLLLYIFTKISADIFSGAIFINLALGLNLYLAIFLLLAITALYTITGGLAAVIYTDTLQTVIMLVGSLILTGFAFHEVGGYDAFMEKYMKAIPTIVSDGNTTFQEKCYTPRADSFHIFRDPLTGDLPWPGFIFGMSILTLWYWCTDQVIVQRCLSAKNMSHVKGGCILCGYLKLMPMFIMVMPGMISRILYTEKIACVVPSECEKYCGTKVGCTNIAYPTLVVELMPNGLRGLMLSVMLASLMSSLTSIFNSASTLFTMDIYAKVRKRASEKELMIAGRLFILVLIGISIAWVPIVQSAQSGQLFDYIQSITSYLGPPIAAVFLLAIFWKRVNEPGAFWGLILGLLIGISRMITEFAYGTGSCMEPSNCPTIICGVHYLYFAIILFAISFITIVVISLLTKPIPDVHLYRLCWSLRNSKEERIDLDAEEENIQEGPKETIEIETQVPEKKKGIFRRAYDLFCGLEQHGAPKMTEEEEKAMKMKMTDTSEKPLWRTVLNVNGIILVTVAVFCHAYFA

SMILES | NORMALIZED SGLT1 ACTIVITY (%)
C[N+](C)(C)CCO.[Cl-] | 97
COc1ccc2c(=O)cc(-c3ccccc3OC)oc2c1 | 139
C[C@H]1O[C@@H](O[C@H]2[C@@H](O)C[C@H](O[C@H]3[C@@H](O)C[C@H](O[C@H]4CC[C@@]5(C)[C@H](CC[C@@H]6[C@@H]5CC[C@]5(C)[C@@H](C7=CC(=O)OC7)CC[C@]65O)C4)O[C@@H]3C)O[C@@H]2C)C[C@H](O)[C@@H]1O | 111
CC(=O)O[C@@H]1CC[C@@]2(C)C(CC[C@]3(C)C2CC=C2C4CC(C)(C)CC[C@]4(C(=O)O)CC[C@]23C)C1(C)C (stereo partly shown) | 141
COC(=O)[C@]1(C)CCC[C@]2(C)c3ccc(C(C)C)cc3C(=O)CC12 (stereo partly shown) | 89
COc1c2c(cc3c1OCO3)CC[N+](C)=C2.[Cl-] | 98
CC(=O)O[C@@H]1C[C@@]2(C)[C@H](c3ccoc3)C[C@H]3O[C@]32[C@]2(C)C(=O)C(O)=C3C(C)(C)C(=O)C=C[C@]3(C)C12 (stereo partly shown) | 104
Cn1c(=O)[nH]c2ncn(C)c2c1=O | 164
CN(C)CCC=C1c2ccccc2CCc2ccccc21.Cl | 59
CC(C)CC(N(C)C)C1(c2ccc(Cl)cc2)CCC1.Cl (stereo not shown) | 28
CC(C)CCCC(C)[C@H]1CCC2C3C(=O)C=C4C[C@@H](O)CC[C@]4(C)C3CC[C@@]21C (stereo partly shown) | 95
Cc1nc2ccccn2c(=O)c1CCN1CCC(C(=O)c2ccc(F)cc2)CC1 | 129
CC1(C)C(=O)C=C[C@@]2(C)C1C[C@@H](O)[C@]1(C)C2CC[C@@]2(C)[C@H](c3ccoc3)OC(=O)[C@H]3O[C@]321 (stereo partly shown) | 103
C[C@@H]1[C@H]2[C@H](O[C@@H]3O[C@H](CO)[C@@H](O)[C@H](O)[C@H]3O)OC=C(C(=O)O)[C@H]2C[C@@H]1O | 123
CC(=O)O[C@@H]1c2c(ccc3ccc(=O)oc23)OC(C)(C)[C@@H]1OC(=O)CC(C)C | 51
COc1cc2c(cc1O)C(Cc1ccc(O)cc1)N(C)CC2 (stereo not shown) | 89
CC(=O)O[C@@](C)(CCC=C(C)C)C1CC=C(C)CC1 (stereo partly shown) | 112
CCCCC1C(=O)N(c2ccccc2)N(c2ccc(O)cc2)C1=O (stereo not shown) | 109
O=C(O)c1cc(O)c2ccccc2n1 | 97
CC1(C)C(=O)C=C[C@@]2(C)C1=C(O)C(=O)[C@]1(C)C2CC[C@@]2(C)[C@H](c3ccoc3)C[C@H]3O[C@]321 (stereo partly shown) | 45
C[C@H](COc1ccccc1)N[C@H](C)[C@H](O)c1ccc(O)cc1.Cl | 119
CO[C@@]1(NC(=O)C(C(=O)[O-])c2ccc(O)cc2)C(=O)N2C(C(=O)[O-])=C(CSc3nnnn3C)CO[C@@H]21.[Na+].[Na+] (stereo partly shown) | 97
O=c1ccc2cc(O)c(O)cc2o1 | 134

SMILES | NORMALIZED SGLT1 ACTIVITY (%)
CN1CCC(=C2c3ccccc3Sc3ccccc32)CC1.O=C(O)/C=C\C(=O)O | 36
Cl.OC(CCN1CCCC1)(c1ccccc1)C1CCCCC1 (stereo not shown) | 45
CC(=O)OCC(=O)[C@H]1CC[C@H]2[C@@H]3CCC4=CC(=O)CC[C@]4(C)[C@H]3CC[C@]12C | 114
COc1ccc2c(c1)[C@@]1(C)CC[C@@H](O)C[C@@H]1CC2 | 116
Cl.Nc1c(Br)cc(Br)cc1CNC1CCC(O)CC1 (stereo not shown) | 99
C[C@@H]1C(=O)O[C@H]2[C@H]1CC[C@@]1(C)C=CC(=O)[C@@]3(C)O[C@@]213 | 96
Oc1c(Br)cc(Br)c2cccnc12 | 50
ClC1=C(Cl)C2(Cl)C3C4CC(C5OC45)C3C1(Cl)C2(Cl)Cl (stereo not shown) | 136
CC(=O)/C(=C\c1ccccc1)CC(=O)O | 142
C[n+]1c2cc(N)ccc2cc2ccc(N)cc21.[Cl-] | 169
CC(C)CCCC(C)[C@H]1CCC2C3CC=C4C[C@@H](O)CC[C@]4(C)C3CC[C@@]21C (stereo partly shown) | 120
CCN(CC)CC(=O)Nc1c(C)cccc1C.Cl | 72
CC(CN(C)C)CN1c2ccccc2CCc2ccccc21.O=C(O)/C=C\C(=O)O (stereo not shown) | 51
O=C(O)c1cc(O)c(=O)c2c(O)c(O)ccc2c1 | 141
CC(C)CCCC(C)C1CCC2C3CC(=O)[C@H]4C[C@@H](O)CC[C@]4(C)C3CC[C@]12C (stereo partly shown) | 107
C1CCC(C(CC2CCCCN2)C2CCCCC2)CC1.O=C(O)/C=C\C(=O)O (stereo not shown) | 1
O=C([O-])CF.[Na+] | 96
CC(=O)O[C@H]1CC[C@@]2(C)C(C[C@@H](OC(C)=O)[C@@]3(C)C4=CC(=O)O[C@@H](c5ccoc5)[C@]4(C)CCC23)C1(C)C (stereo partly shown) | 358
Cl.Cl.N=C(NCCCCCCNC(=N)NC(=N)Nc1ccc(Cl)cc1)NC(=N)Nc1ccc(Cl)cc1 | 25
O=C(O)c1cc2cc(Cl)ccc2[nH]1 | 238
COc1cc(/C=C/C(=O)O)ccc1O | 147
COc1ccc2[nH]cc(CCN)c2c1.Cl | 120
CCC(CCC(C)[C@H]1CCC2C3CC=C4C[C@@H](O)CC[C@]4(C)C3CC[C@@]21C)C(C)C (stereo partly shown) | 106

SMILES | NORMALIZED SGLT1 ACTIVITY (%)
COc1cc2ccc(=O)oc2c(OC)c1OC | 257
Cl.O=C(O)C1=CCNCC1 | 111
CC1(C)CC[C@]2(C)CC[C@]3(C)C(=CCC4[C@@]5(C)CC[C@H](O)C(C)(C)C5CC[C@]43C)C2C1 (stereo partly shown) | 91
O=C(Cn1ccnc1[N+](=O)[O-])NCCO | 119
Cl.Cl.NCCc1c[nH]cn1 | 140
O=C(O)c1cccnc1C(=O)O | 124
CN1CCN(CC/C=C2/c3ccccc3Sc3ccc(S(=O)(=O)N(C)C)cc32)CC1 | 116
Cc1ccc(O)c(C(CCN(C(C)C)C(C)C)c2ccccc2)c1.O=C(O)C(O)C(O)C(=O)O (stereo not shown) | 78
COc1ccc(C(=O)CC(=O)O)c2c1C=CC(C)(C)O2 | 115
CN1CCc2c(c3ccccc3n2Cc2ccccc2)C1.O=S(=O)(O)c1cccc2c(S(=O)(=O)O)cccc12 | 69
COc1cc(OC)c2c(=O)c(-c3ccccc3)coc2c1 | 336
O=C1CCCC2C3CC(CN12)[C@@H]1CCCCN1C3.[O-][Cl+3]([O-])([O-])O (stereo partly shown) | 97
CCCCN1CCCCC1C(=O)Nc1c(C)cccc1C.Cl (stereo not shown) | 42
O=C1c2ccccc2C(=O)C1c1ccccc1 | 111
CC(=O)[C@H]1CCC2C3CCC4=CC(=O)CC[C@]4(C)C3CC[C@@]21C (stereo partly shown) | 38
Oc1c(Cl)cc(Cl)c2cccnc12 | 48
COC(=O)[C@@]1(C)CCC[C@]2(C)c3ccc(O)c(C(C)C)c3CCC12 (stereo partly shown) | 138
O=C(O)COc1ccc(Cl)cc1Cl | 196
O=[N+]([O-])O[C@H]1CO[C@H]2[C@@H]1OC[C@H]2O[N+](=O)[O-] | 100
CCCCCCCCCCCCCCCCCC(=O)O.CC[C@H]1OC(=O)[C@H](C)[C@@H](O[C@H]2C[C@@](C)(OC)[C@@H](O)[C@H](C)O2)[C@H](C)[C@@H](O[C@@H]2O[C@H](C)C[C@H](N(C)C)[C@H]2O)[C@](C)(O)C[C@@H](C)C(=O)[C@H](C)[C@@H](O)[C@]1(C)O | 106
Oc1c(I)cc(I)c2cccnc12 | 97
CN1CCCN=C1COC(=O)C(O)(c1ccccc1)C1CCCCC1.Cl (stereo not shown) | 43
CC(C)[N+]1(C)C2CC[C@@H]1C[C@@H](OC(=O)C(CO)c1ccccc1)C2.[Br-] (stereo partly shown) | 83

SMILES | NORMALIZED SGLT1 ACTIVITY (%)
CC(=O)CC1CCCCN1.Cl (stereo not shown) | 86
CC(=O)Oc1ccccc1C(=O)O | 112
CC(=O)Oc1ccc(Cl)c2cccnc12 | 202
ClC1=C(Cl)C2(Cl)C3C4C=CC(C4)C3C1(Cl)C2(Cl)Cl (stereo not shown) | 96
O=C1C=CC(=C(c2ccc(O)cc2)c2ccc(O)cc2)C=C1 | 78
Cc1cccc(C)c1NC(=O)C1CCCCN1C.Cl (stereo not shown) | 83
CCCc1nc2c(C)cc(-c3nc4ccccc4n3C)cc2n1Cc1ccc(-c2ccccc2C(=O)O)cc1 | 171
Clc1ccc(C(c2ccc(Cl)cc2)C(Cl)(Cl)Cl)cc1 | 86
CC(NCCC(c1ccccc1)c1ccccc1)c1ccccc1.Cl (stereo not shown) | 48
CCC1(c2ccc(N)cc2)CCC(=O)NC1=O (stereo not shown) | 108
CC(=O)Oc1ccc(/C=C/c2cc(OC(C)=O)cc(OC(C)=O)c2)cc1 | 222
CCOP(=S)(OCC)Oc1cc(C)nc(C(C)C)n1 | 107
CCCCCCCCCCCCC[N+](C)(C)Cc1ccccc1.[Cl-] | 40
CCCCCCCCCc1ccc(O)cc1 | 107
NS(=O)(=O)c1cc2c(cc1C(F)(F)F)NC(Cc1ccccc1)NS2(=O)=O (stereo not shown) | 125
CCOP(=S)(OCC)Oc1ccc2c(C)c(Cl)c(=O)oc2c1 | 118
Cl.Clc1ccc(C(OCCN2CCCCC2)c2ccccc2)cc1 (stereo not shown) | 37
Cc1cc(C2CCCCC2)n(O)c(=O)c1.NCCO | 182
Oc1cc(O)cc(/C=C/c2ccccc2)c1 | 39
CC1(C)NC(=O)N(c2ccc([N+](=O)[O-])c(C(F)(F)F)c2)C1=O | 222
N[C@@H](Cc1ccccc1)C(=O)N[C@@H](Cc1ccc(O)cc1)C(=O)O (H-Phe-Tyr-OH) | 112
Cn1c(=O)c2c(ncn2CCCl)n(C)c1=O | 183
